Source: PubChem BioAssay (several laboratories)
CTSL1 counter = cathepsin L1 inhibition, PFM18AAP counter-screen. recombinant F. hepatica cathepsin L1, Z-Leu-Arg-MCA fluorescence. inhibition, % at 5.96 µM. 0.49% of 300,000 active;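 active = inhibition above the mean of all tested compounds plus 3 SD, set per screening campaign, cut at about 17% in these data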
A3A deaminase = inhibitors of human APOBEC3A DNA deaminase; inhibition, % at 20 µM; AID 493011; P31941; 0.41% of 330,000 active; recombinant A3A, FAM/TAMRA ssDNA deamination fluorescence;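 active = at least 40% inhibition at 20 µM here, with at most 30% in a related deaminase screen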
Target sequence (P31941 whole entry, looked up): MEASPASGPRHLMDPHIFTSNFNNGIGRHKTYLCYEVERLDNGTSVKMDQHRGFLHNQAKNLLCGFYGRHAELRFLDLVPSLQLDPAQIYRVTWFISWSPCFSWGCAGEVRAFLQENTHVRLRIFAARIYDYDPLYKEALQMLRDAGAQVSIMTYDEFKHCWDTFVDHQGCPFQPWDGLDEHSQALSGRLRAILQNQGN
sPLA2-III inh = Blocks human group III sPLA2 activity. Q9NZ20. QFRET BODIPY PC-A2 liposome hydrolysis, fluorescence. inhibition, % at 12.2 µM. 0.56% of 370,000 active. AID 743126;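 active = inhibition above mean plus 3 SD of compounds lying within the high and low control bounds, cut at about 19% in these data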
NALP1 inh = NALP1 inhibition | S. cerevisiae NALP1/ASC/caspase-1 growth, X-gal OD620, 72 h | AID 2071 | 0.61% of 280,000 active | inhibition, % at 10 µM; in the data active = inhibition mostly above about 24%, no sharp cut-off; inactive = mostly below about 32%
A3G deaminase = inhibitors of human APOBEC3G DNA deaminase. Q9HC16. recombinant A3G, ssDNA deamination FAM/TAMRA fluorescence. inhibition, % at 20 µM. 0.28% of 330,000 active. AID 493012;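 active = inhibition of at least 40% at 20 µM, with no more than 30% in the related APOBEC3A deaminase screen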
Target sequence (Q9HC16 whole entry, looked up): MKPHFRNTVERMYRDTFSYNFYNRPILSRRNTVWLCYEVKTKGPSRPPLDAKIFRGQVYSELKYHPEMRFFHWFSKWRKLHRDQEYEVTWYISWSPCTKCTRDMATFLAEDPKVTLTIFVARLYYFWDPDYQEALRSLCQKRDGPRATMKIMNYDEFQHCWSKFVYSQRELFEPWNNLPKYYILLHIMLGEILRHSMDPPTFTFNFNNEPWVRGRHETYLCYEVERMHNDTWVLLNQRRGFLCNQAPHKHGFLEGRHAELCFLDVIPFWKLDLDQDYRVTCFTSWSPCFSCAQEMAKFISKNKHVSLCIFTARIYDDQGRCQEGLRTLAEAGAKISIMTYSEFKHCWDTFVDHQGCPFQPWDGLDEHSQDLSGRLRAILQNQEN
sPLA2 confirm = human GIII-sPLA2 inhibition, confirmation | recombinant hGIII-sPLA2, BODIPY PC-A2 QFRET fluorescence | AID 743280 | shares compounds with sPLA2-III inh | 34% of 2,000 active | inhibition, % at 12.2 µM;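 active = mean inhibition across triplicates above the hit cutoff set in the earlier primary screen, cut at about 19% in these data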
535nm interf = optically interferes with 535nm fluorescence in sPLA2 counter-screen; shares compounds with sPLA2-III inh; BODIPY FL product fluorescence interference, QFRET; inhibition, % at 12.2 µM; 8.5% of 2,000 active;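 active = average inhibition above the solvent-only control mean plus 3 SD, cut at about 6% in these data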
BODIPY interf DR = counter-screen for HGIII-sPLA2 inhibitors: 535nm fluorescence interference, dose response. BODIPY FL product fluorescence interference, cell-free. shares compounds with sPLA2-III inh. AID 743455. 240 tested, under 10 active. IC50, µM;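 active = IC50 at or below 10 µM; inactive = IC50 above 10 µM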
A number is an active result; . = inactive; / = not tested or not shown. Most compounds without a hit are left out; they make up all but 2% or so of the library.

SMILES	CTSL1 counter	A3A deaminase	sPLA2-III inh	NALP1 inh	A3G deaminase	sPLA2 confirm	535nm interf	others
CN(Cc1ccccc1)S(=O)(=O)c1cccc(C(=O)OCc2ccccc2)c1	/	/	.	/	/	/	/
C#CCN1CC(N(C)CCOC(=O)c2cc3ccccc3[nH]2)CS1(=O)=O (centres undefined)	/	/	.	/	/	/	/
Cc1ccc(C)c(N2CCN(C(=O)c3ccc4nc(-c5ccco5)c(-c5ccco5)nc4c3)CC2)c1	.	.	20	.	.	.	.
C=CCN(CC#Cc1cccnc1)Cc1ccc(OC)cc1OC	/	/	.	/	/	/	/
CCOC(=O)c1c(NC(=O)CN(C)C)sc(C(=O)N(CC)CC)c1C	.	.	.	.	.	/	/
O=C1NC(=S)NC1=Cc1ccccc1O	/	/	22	/	/	.	.
CCN1C(=O)/C(=C\c2ccc(-c3cccc(C(=O)OC)c3)o2)SC1=Nc1ccc(C(=O)O)cc1	.	.	.	.	.	/	/
CN(C)c1ccc(C(c2ccc(N(C)C)cc2)c2ccc([N+](=O)[O-])cc2)cc1	.	.	20	.	.	.	9.2
C=CCN1C(=O)[C@H](CC(=O)NCc2cccs2)[C@@]2(C(=O)OCC)CCCC=C12	/	/	.	/	/	/	/
COC(=O)[C@@H]1C(c2c(OC)cc(OC)cc2OC)=NO[C@H]1C(=O)OC	.	.	20	.	.	.	.
Nc1[nH]c(C(=O)c2ccccc2)c(-c2ccccc2C(F)(F)F)c1C(=O)c1cccs1	/	/	20	/	/	.	.
O=C(/C=C/c1cccc([N+](=O)[O-])c1)N(c1ccccn1)c1ccccn1	.	.	.	/	.	/	/
CCCC(=O)NC(=S)Nc1nc(-c2ccc(OC)cc2)cs1	.	.	23	.	.	24	.
COC(=O)NNC(=O)COc1ccc(Cl)cc1	.	.	/	.	.	/	/
O=C(CSc1nnc(-c2ccccc2)n1-c1ccc(Cl)cc1)NN=Cc1c[nH]c2ccccc12	/	/	.	/	/	/	/
Cc1ccc(-c2nn3c(C)nnc3s2)cc1NC(=O)c1ccc(-c2cccc(Cl)c2)o1	/	.	.	.	.	/	/
CN1C(=O)c2cc(NC(=O)C3CC3)ccc2OC[C@H]2O[C@@H](CC(=O)NC3CCC3)CC[C@@H]21	/	/	.	/	/	/	/
NC(N)=N/N=C(\N=Nc1ccccc1)c1ccc(Cl)cc1	/	/	27	/	/	34	.	BODIPY interf DR=.
O=C1CC(Sc2ncccn2)C(=O)N1c1ccccc1 (centres undefined)	.	.	.	.	.	/	/
CCOC(=O)[C@]12CCCCC/C=C\1N(Cc1ccc(OC)cc1)C(=O)[C@H]2CC(=O)N1CCCCC1	/	/	.	/	/	/	/
COc1ccc(C(=O)/C=C/c2ccc(OC)cc2OC)c(O)c1	.	.	.	.	.	/	/
CC(C)(C)Nc1nc(Cl)nc(NC(C)(C)C)n1	.	.	23	.	.	.	.
Oc1c(Cl)cc(Cl)cc1/C=N/NC(=S)NC1CC2C=CC1C2 (centres undefined)	.	.	45	.	.	61	14
CC(=O)Nc1ccc(NC(=O)C(Cc2ccccc2)NC(=O)C2CCC(C)CC2)cc1 (centres undefined)	.	.	25	.	.	.	.
CN(CC(=O)N1CCCCCC1)S(=O)(=O)c1ccc(Br)s1	.	.	.	/	.	/	/
SMILES	CTSL1 counter	A3A deaminase	sPLA2-III inh	NALP1 inh	A3G deaminase	sPLA2 confirm	535nm interf	others
CC1CCc2c(C(=O)NCCN3CCOCC3)csc2C1 (centres undefined)	.	.	.	.	.	/	/
CNc1nn(-c2cccc(Cl)c2)nc1N	.	.	22	.	.	35	.	BODIPY interf DR=.
O=C(O)/C=C/C(=O)NCCc1ccc(Cl)cc1	.	.	22	.	.	.	.
COc1ccc2c(c1)OC[C@H]1[C@H]2N2C(=O)c3cc(OC)c(OC)cc3NC(=O)[C@@]2(C)[C@H]1c1ccccc1	.	.	31	/	.	.	.
CCN(CC)S(=O)(=O)c1ccc(C)c(NC(=O)COc2ccc3c(C)cc(=O)oc3c2)c1	.	.	19.9	.	.	.	.
CCNc1nc(NCC)nc(OCCOC(=O)Nc2ccccc2)n1	.	.	19	.	.	.	.
S=C(NCCc1ccccc1)Nc1ncccn1	/	/	20	/	/	.	.
Cc1cc(C)cc(C(=O)OCCCN(C)C2CN(Cc3cn(Cc4ccc([N+](=O)[O-])cc4)nn3)S(=O)(=O)C2)c1 (centres undefined)	/	/	.	/	/	/	/
CCC[C@H]1[C@@H](OC(=O)NCc2ccc(C)cc2)CC[C@@]23CCCN2C(=O)CCC[C@@H]13	/	/	.	/	/	/	/
CC(C)Cn1c(Cc2ccccc2)n[nH]c1=S	.	.	.	.	.	/	/
COc1ccc(OC)c(NC(=O)COC(=O)CCCN=C2NS(=O)(=O)c3ccccc32)c1	/	.	20	/	.	.	.
COc1ccc(C2CCC3(CCC(=O)N3CCO)CC2)cc1 (centres undefined)	/	/	.	/	/	/	/
CCCC(=O)NC(c1ccc(OC)cc1)c1ccc2cccnc2c1O (centres undefined)	.	.	24	.	.	.	.
NC(c1ccccc1)c1csc(NC(=O)NCCc2ccccc2)n1 (centres undefined)	/	/	25	/	/	.	.
O=C(COC(=O)c1cc([N+](=O)[O-])ccc1Cl)NCCc1ccccc1	/	.	.	/	.	/	/
CC(=O)OC12CCCN(C1)/C(=C/c1ccc(Cl)cc1)C2 (centres undefined)	/	/	.	/	/	/	/
C/C(=N\OCC(=O)Nc1nc2ccccc2s1)c1ccccc1	.	.	19	.	.	.	.
CN1C(=O)CS(=O)c2ccc(C(=O)NCCC3=CCCCC3)cc21 (centres undefined)	.	.	.	.	.	/	/
Cc1[nH]n(-c2ccccc2)c(=O)c1C=NCc1ccco1	.	.	/	.	.	/	/
CC(C1CC2CCC1C2)N1CC(O)=C(c2nc3ccccc3[nH]2)C1=N (centres undefined)	.	.	28	.	.	21	.
COc1c(O)c(O)c2oc(-c3ccccc3)cc(=O)c2c1OC	.	.	32	.	.	.	.
C/C(=N/NS(=O)(=O)c1ccc(C)cc1)c1ccc(NC(=O)C(F)(F)F)cc1	.	.	22	.	.	.	.
Oc1c(N=Nc2ccccn2)ccc2ccccc12	.	.	22	.	.	54	13
O=C(NNC(=O)c1ccccc1O)c1ccc(Cl)c(S(=O)(=O)N2CCCCC2)c1	.	.	20	/	.	.	.
CCC(C)[C@H](NC(=O)[C@H](Cc1ccccc1)NC(=O)OC(C)(C)C)C(=O)NCc1ccccc1Br (some centres undefined)	/	/	20	/	/	.	.
Cc1onc(-c2c(Cl)cccc2Cl)c1C(=O)N/N=C(\N)COc1ccc(Cl)cc1	.	.	28	.	.	31	.	BODIPY interf DR=.
